Screening data as filed in PubChem BioAssay.
This excerpt belongs to a sample that is enriched for hits.
DUX4 txn inh: DUX4-mediated transcription inhibition. hit rate 0.8% among 37,000. 293T-iDUX4 ZSCAN4-Gaussia luciferase reporter, 24 h; stronger effect = lower value. AID 1224904. activity change, negative = inhibition, % (concentration not given with the values);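 active = mean inhibition of at least 10% in the main channel, exceeding the control channel by a set limit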
Hits are given with their value; 0 = inactive.

SMILES | DUX4 txn inh
O=C(CN1CCOCC1)N1C[C@@H]2N[C@H](C1)C2c1ccc(/C=C/c2ccccc2)cc1 (stereo partly drawn) | 0
CCCC#Cc1ccc([C@@H]2[C@H](CO)N3CCCCN(S(=O)(=O)Cc4ccccc4)C[C@@H]23)cc1 | 0
CN(C)C(=O)c1cccc(-c2ccc(C3[C@H]4CNC[C@@H]3N4Cc3ccc4c(c3)OCO4)cc2)c1 (stereo partly drawn) | 0
COCC(=O)N1CC[C@@H]2[C@H]1c1cc(C#Cc3ccc(OC)cc3)ccc1N[C@@H]2CO | -18
C[C@@H]1CN([C@@H](C)CO)C(=O)c2c(c3ccccc3n2C)-c2ccccc2CO[C@@H]1CN(C)Cc1ccc(Cl)c(Cl)c1 | 0
O=C(c1ccc(F)cc1)N1CC[C@@H]2[C@H]1c1cc(C#Cc3ccc(F)cc3)ccc1N[C@@H]2CO | 0
N#Cc1ccc(-c2ccc3c(c2)[C@@H]2[C@@H](CCN2C(=O)Cc2ccccc2)[C@H](CO)N3)cc1 | 0
C/C=C/c1ccc(C2[C@@H]3CN(C(=O)Cc4ccccc4)C[C@H]2N3)cc1 (stereo partly drawn) | 0
COc1ccc2c3c([nH]c2c1)[C@H](CO)N(CC1CC1)CC31CN(C(=O)NC2CCCC2)C1 | 0
O=C(Cc1ccncc1)N1C[C@@H]2N[C@H](C1)C2c1ccc(-c2ccccc2)cc1 (stereo partly drawn) | 0
CCCNC(=O)N1CC2(C1)CN(Cc1ccccc1)[C@@H](CO)c1[nH]c3cc(OC)ccc3c12 | -10.1
CC(C)(O)C#Cc1ccc([C@@H]2[C@H]3CN(Cc4ccccc4F)CCCCN3[C@H]2CO)cc1 | 0
O=C(Cc1ccccc1)N1CC[C@@H]2[C@H]1c1cc(-c3ccc(F)cc3)ccc1N[C@@H]2CO | -24
O=C(C[C@@H]1C[C@@H]2c3cc(NC(=O)C4CCC4)ccc3O[C@@H]2[C@H](CO)O1)NCc1ccccc1F | 0
Cc1ccccc1-c1ccc(C2[C@H]3CNC[C@@H]2N3S(=O)(=O)c2ccc(F)cc2)cc1 (stereo partly drawn) | 0
COc1ccc2c3c([nH]c2c1)[C@H](CO)N(Cc1ccccc1F)CC31CN(S(C)(=O)=O)C1 | -45
C[C@@H]1CN([C@H](C)CO)C(=O)c2cccc(NC(=O)C3CCOCC3)c2O[C@H]1CN(C)C(=O)Nc1cccc2ccccc12 | 0
CCS(=O)(=O)Nc1ccc2c(c1)C(=O)N(C)C[C@@H](OC)[C@@H](C)CN(C(=O)CN(C)C)[C@@H](C)CO2 | 0
O=S(=O)(c1ccccc1)N1CC[C@@H]2[C@H](CO)Nc3ccc(Br)cc3[C@@H]21 | 0
C[C@H]1CN([C@@H](C)CO)C(=O)c2c(c3ccccc3n2C)-c2ccccc2CO[C@@H]1CN(C)Cc1ccncc1 | 0
CO[C@H]1CN(C)C(=O)c2ccc(NC(=O)C3CCC3)cc2OC[C@@H](C)N(C(=O)CN(C)C)C[C@@H]1C | 0
O=C(C[C@@H]1C[C@H]2c3cc(NC(=O)Nc4ccccc4F)ccc3O[C@H]2[C@H](CO)O1)NCc1cc(F)ccc1F | -52
COc1ccc2c3c([nH]c2c1)[C@H](CO)N(C(=O)NC(C)C)CC31CCN(C(=O)c2cnccn2)CC1 | 0
COc1ccc(NC(=O)N2C[C@@H]3N[C@H](C2)C3c2ccc(-c3cccnc3)cc2)cc1 (stereo partly drawn) | 0
C[C@@H]1CN([C@H](C)CO)C(=O)c2c(c3ccccc3n2C)-c2ccccc2CO[C@H]1CN(C)Cc1cccc(F)c1 | -35
SMILES | DUX4 txn inh
O=C(C[C@@H]1CC[C@H]2[C@@H](COC[C@@H](O)CN2Cc2ccc(C(F)(F)F)cc2)O1)NCCc1ccccc1 | 0
COc1ccc(CN2C[C@H](C)[C@@H](OC)CN(C)C(=O)c3cc(NC(=O)C4CC4)ccc3OC[C@@H]2C)cc1 | 0
COc1ccc2c3c([nH]c2c1)[C@H](CO)N(Cc1ccccc1F)CC31CN(C)C1 | 0
COc1ccccc1C#Cc1ccc2c(c1)[C@H]1[C@H](CCN1C(=O)CN1CCOCC1)[C@@H](CO)N2 | 0
CN(C)C(=O)c1ccc(-c2ccc(C3[C@@H]4CN(C(=O)Nc5ccc(Cl)cc5)C[C@H]3N4)cc2)cc1 (stereo partly drawn) | 0
C[C@@H]1CN([C@@H](C)CO)C(=O)c2c(c3ccccc3n2C)-c2ccccc2CO[C@H]1CN(C)Cc1ccc(-c2ccccc2)cc1 | 0
COc1ccc(-c2ccc([C@H]3[C@@H](C#N)N(C(=O)NC4CCCCC4)[C@H]3CO)cc2)cc1 | 0
COc1ccccc1C#Cc1ccc2c(c1)[C@@H]1[C@@H](CCN1C(=O)Cc1ccccc1)[C@H](CO)N2 | 0
C[C@H]1CN([C@@H](C)CO)C(=O)CCCn2cc(nn2)CO[C@H]1CN(C)Cc1ccc(C(=O)O)cc1 | 0
COCC(=O)N1CC[C@H]2[C@H](CO)Nc3ccc(-c4ccc(C#N)cc4)cc3[C@H]21 | 0
COc1ccccc1C#Cc1ccc2c(c1)[C@@H]1[C@@H](CCN1C(=O)c1ccncc1)[C@@H](CO)N2 | 0
CN(C[C@@H]1N[C@H](CO)[C@@H]1c1ccc(C2=CCCC2)cc1)S(C)(=O)=O | 0
COc1ccccc1C#Cc1ccc2c(c1)[C@H]1[C@H](CCN1C(=O)CN1CCOCC1)[C@H](CO)N2 | -21
CC(C)C#Cc1ccc2c(c1)O[C@@H](CN(C)C(=O)c1ccncc1)[C@H](C)CN([C@H](C)CO)S2(=O)=O | 0
